Assay: growth modulation of vineyard yeast isolate – strain RM11-1a, OD600, basal, 24 h, primary screen (AID 1177);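 note: cultures grown under basal conditions with no added stressor; test concentration not given here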
Settings: S. cerevisiae RM11-1a growth, OD600, 24 h; higher = more signal, called active from +8 up or from −8 down

z-score, inactive:
CC1CC/C=C\[C@H]2OC34C=CCN(C(C)C)C(=O)[C@H]3N(CCCCCCO)C(=O)[C@@H]4C2C(=O)O1 (stereo not given in full) -0.908
CC1CC/C=C\[C@H]2OC34C=CCN(c5ccc(Cl)cc5)C(=O)[C@H]3N(CCCCCO)C(=O)[C@]4(C)C2C(=O)O1 (stereo not given in full) 0.0329
COCCCNC(=O)[C@@]1(Sc2ccc(C)cc2)CC(=O)N(C2CCCCC2)[C@@H]1c1ccc(CO)cc1 0.0315
[N-]=[N+]=Nc1ccccc1[C@H]1OC(c2ccc(OCCCO)cc2)=N[C@@]1(Cc1ccccc1)C(=O)N1CCCCC1 1.97
CC(C)OC(=O)C=C1C[C@@H](c2ccc(C(F)(F)F)cc2)O[C@@H](c2ccc(C(F)(F)F)cc2)O1 -1.93
[N-]=[N+]=Nc1ccccc1[C@@H]1OC(c2ccc(OCCCO)cc2)=N[C@]1(Cc1ccccc1)C(=O)NCC(O)CO (stereo not given in full) 1.06
[N-]=[N+]=Nc1ccccc1C[C@]1(C(N)=O)N=C(c2ccc(OCCCO)cc2)O[C@H]1c1ccccc1N=[N+]=[N-] -0.315
C[C@@H]1NC(=O)[C@@]23C(=O)N[C@@H](Cc4ccccc4)C2[C@H](C)[C@@]2(C)O[C@H]2C3/C=C/C/C=C\CNC(=O)[C@@H]2CCCN2C1=O (stereo not given in full) -0.142
COCCCNC(=O)[C@]1(CCS(=O)(=O)c2ccccc2)N=C(c2ccc(OCCCO)cc2)O[C@@H]1c1ccccc1N=[N+]=[N-] 0.771
O=C1OCCC/C=C\[C@H]2OC34C=CCN(CCN5CCOCC5)C(=O)[C@H]3N(CCCCCCO)C(=O)[C@@H]4C12 (stereo not given in full) -1.06
